Test results published in PubChem BioAssay.

Tested on: not listed separately
Assay: probe aNOTCH2 binding on compound microarray – biochemical, small-molecule microarray, 635/667 nm fluorescence, primary screen (AID 1121);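 also: score merges feature fluorescence read at 667 nm with its signal to noise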
Conditions: higher = more signal

Compared with `Cn1c(=O)n2n(c1=O)[C@H]1[C@H](O)[C@@H]3O[C@@H]3C(=O)[C@H]1CC2`, `COc1ccc(O[C@H]2C=C[C@@H](c3ccccc3)O[C@@H]2CON=C2[C@H]3CCn4c(=O)n(-c5ccccc5)c(=O)n4[C@H]3[C@H](O)[C@@H]3O[C@H]23)cc1` is lower in composite z-score: -0.124 for the first, -0.132 for the second.

For `O=C1C[C@@H](O)[C@@H](O)[C@@H]2[C@@H]3C(=O)N(C[C@@H]4CCCO4)C(=O)[C@@H]3CC[C@@H]12`, the composite z-score was -0.111.

Biological target: Carbonic anhydrase 2 (Homo sapiens) (UniProt P00918)
Assay: compounds binding carbonic anhydrase 2 – biochemical, small-molecule microarray, Alexa647-labelled CAII, profiling panel (AID 1122)
Conditions: CAII-A647 binding fluorescence, higher = more signal

First: CC(C)CCN1CCc2nc(COc3ccccc3)c3c(c2C1)CO[C@@H](C)C3
Second: CO[C@H]1COC(=O)[C@@H](C)COC(=O)[C@H](COCc2ccccc2)NC(=O)CC=C[C@H]1C
The composite z-score of the first is higher: 0.319 for the first, -0.551 for the second.

Going from `O=C(NN=C1C[C@@H](O)[C@@H](O)[C@@H]2[C@@H]3C(=O)N(Cc4ccccc4)C(=O)[C@@H]3CC[C@@H]12)OCc1ccccc1` to `CCN1C(=O)[C@H]2[C@H]3[C@H](O)[C@H](O)CC(=NO[C@@H](C)c4cn([C@H](CO)Cc5ccccc5)nn4)[C@@H]3CC[C@H]2C1=O`, the composite z-score rises from -0.362 to 0.556.

Going from `CO[C@@H]1COC(=O)[C@@H](C)COC(=O)[C@@H](C)NC(=O)CC=C[C@@H]1C` to `CO[C@@H]1C=CCC(=O)N[C@@H](C)C(=O)OC[C@@H](OC)[C@H](C)CCCC(=O)OC[C@H]1C`, the composite z-score falls from -0.425 to -1.01.

Compared with `CO[C@@H]1COC(=O)CC=C[C@@H](C)[C@@H]2C=C[C@H](O)[C@@H](COC(=O)CC=C[C@H]1C)O2`, `C[C@@H]1C=CCC(=O)OC[C@H]2O[C@@H](C=C[C@@H]2O)[C@H](C)C=CCC(=O)OC1` is lower in composite z-score: -0.257 for the first, -0.5 for the second.

Going from `COC(=O)[C@@H]1CC[C@H](C)[C@@H](c2ccc(C)cc2)N1C(=O)c1ccc(C=NO[C@H](C)c2cn([C@H](CO)Cc3ccccc3)nn2)cc1` to `CC(=O)OC[C@H]1O[C@H](CC=NO[C@H](C)c2cn([C@H](CO)Cc3ccccc3)nn2)C=C[C@@H]1OC(C)=O`, the composite z-score falls from 0.233 to -0.0934.

First: CCC=CCCC(OC(=O)c1ccc(Br)cc1)C1=CCCCC1=O (stereo not drawn)
Second: O=C1CCCC=C1C(O)CCCCBr (stereo not drawn)
The composite z-score of the first is lower: 0.696 for the first, 0.778 for the second.

First: CCOC(=O)CCN1C(=O)[C@H]2[C@H]3[C@H](O)[C@H](O)CC(=NOCC(C)C)[C@H]3CC[C@H]2C1=O
Second: C#CCCCON=C1C[C@@H](O)[C@@H](O)[C@@H]2[C@@H]3C(=O)N(CC)C(=O)[C@@H]3CC[C@@H]12
The composite z-score of the first is lower: -0.278 for the first, 0.231 for the second.

Going from `CON=C1[C@H]2CCn3c(=O)n(-c4ccccc4)c(=O)n3[C@H]2[C@H](O)[C@@H]2O[C@H]12` to `C[C@@H]1CC[C@H]2C(=O)O[C@@H](Cc3ccccc3)CN2[C@H]1c1ccc(Br)cc1`, the composite z-score rises from 0.0479 to 0.512.

Going from `CC(C)=CCCC(C)=CCON=C1C[C@@H](O)[C@@H](O)[C@@H]2[C@@H]3C(=O)N(C(C)(C)C)C(=O)[C@@H]3CC[C@@H]12` to `CC(C)=CCCC(C)=CCON=C1C[C@@H](O)[C@@H](O)[C@@H]2[C@@H]3C(=O)N(C4CCCCC4)C(=O)[C@@H]3CC[C@@H]12`, the composite z-score rises from -0.0211 to 0.276.

Compared with `CC(C)(C)N1C(=O)[C@H]2[C@H]3[C@H](O)[C@H](O)CC(=O)[C@@H]3CC[C@H]2C1=O`, `O=C1[C@H]2[C@H]3[C@H](O)[C@H](O)CC(=NOC[C@@H](O)COCc4ccco4)[C@H]3CC[C@H]2C(=O)N1C[C@@H]1CCCO1` is lower in composite z-score: 0.113 for the first, -0.237 for the second.

Going from `C=Cc1ccc([C@H]2N[C@H](C(=O)O)CC[C@@H]2C)cc1` to `Cc1ccc(S(=O)(=O)OC[C@H]2CN3[C@H](c4ccc(Br)cc4)[C@@H](C)CC[C@H]3C(=O)O2)cc1`, the composite z-score rises from 0.275 to 0.366.

Compared with `O=C(C=Cc1ccc2c(c1)OCO2)c1ccc(F)cc1`, `CCOC(=O)[C@H](Cc1ccccc1)NC(=O)CCC1CC(OC(=O)NCc2ccc3c(c2)OCO3)CC2(CCCC(COC(=O)NCCC(C)C)O2)O1` (stereo partly drawn) is higher in composite z-score: -0.236 for the first, 0.493 for the second.

Going from `C=CC1=C[C@H](O)[C@@H]2O[C@@H]2C12OCCCO2` to `COC(=O)CC=C[C@@H](C)[C@@H](C=NOC[C@@H](O)[C@H]1O[C@@H]2OC(C)(C)O[C@@H]2[C@H]1O)NS(=O)(=O)c1ccc(C)cc1`, the composite z-score falls from 0.0206 to -0.0777.

Compared with `CC(C)=NO[C@H](C)c1cn([C@H](CO)Cc2ccccc2)nn1`, `O=C1CCCC=C1C(O)CCOC(c1ccccc1)(c1ccccc1)c1ccccc1` (stereo not drawn) is lower in composite z-score: 0.13 for the first, -0.252 for the second.

First: CCOC(=O)[C@H](Cc1ccccc1)NC(=O)CCC1CC(OC(=O)NCCc2ccc(F)cc2)CC2(CCCC(COC(=O)NCc3ccccc3)O2)O1 (stereo partly drawn)
Second: COC(=O)CC=C[C@@H](C)[C@@H](C=NOC(C)CN1CCCc2nc(C)c(C)cc21)OC (stereo partly drawn)
The composite z-score of the first is higher: 0.108 for the first, -0.0864 for the second.
